PriA SSB inh: K. pneumoniae PriA-SSBct interaction inhibition. 430,000 compounds, 0.6% hits. inhibition, % at 33 µM. AlphaScreen SSBct-PriA binding, biotinylated peptide. AID 1272365; in the data active = inhibition mostly above about 37%, no sharp cut-off; inactive = mostly below about 20%
Vc quorum ag: inducers of Vibrio cholerae quorum light production without autoinducers. V. cholerae BH1578 lux reporter, luminescence, 6 h. activation, % at 18.7 µM. 350,000 compounds, 0.16% hits. AID 588436; in the data active = activation mostly above about 9.7%, no sharp cut-off
CCHFV vOTU inh: blocks the CCHF virus ovarian tumor domain protease; CCHFV vOTU protease, Pep-AMC fluorescence; inhibition, % at 11.5 µM; 370,000 compounds, 0.55% hits; in the data active = inhibition above about 30%
TcdB GH inh: TcdB glycohydrolase inhibition; TcdB glycohydrolase enzymatic assay, plate reader; P18177; AID 652162; 350,000 compounds, 0.24% hits; inhibition, % at 9.99 µM; in the data active = inhibition above about 10%
Target sequence (P18177 whole entry, looked up): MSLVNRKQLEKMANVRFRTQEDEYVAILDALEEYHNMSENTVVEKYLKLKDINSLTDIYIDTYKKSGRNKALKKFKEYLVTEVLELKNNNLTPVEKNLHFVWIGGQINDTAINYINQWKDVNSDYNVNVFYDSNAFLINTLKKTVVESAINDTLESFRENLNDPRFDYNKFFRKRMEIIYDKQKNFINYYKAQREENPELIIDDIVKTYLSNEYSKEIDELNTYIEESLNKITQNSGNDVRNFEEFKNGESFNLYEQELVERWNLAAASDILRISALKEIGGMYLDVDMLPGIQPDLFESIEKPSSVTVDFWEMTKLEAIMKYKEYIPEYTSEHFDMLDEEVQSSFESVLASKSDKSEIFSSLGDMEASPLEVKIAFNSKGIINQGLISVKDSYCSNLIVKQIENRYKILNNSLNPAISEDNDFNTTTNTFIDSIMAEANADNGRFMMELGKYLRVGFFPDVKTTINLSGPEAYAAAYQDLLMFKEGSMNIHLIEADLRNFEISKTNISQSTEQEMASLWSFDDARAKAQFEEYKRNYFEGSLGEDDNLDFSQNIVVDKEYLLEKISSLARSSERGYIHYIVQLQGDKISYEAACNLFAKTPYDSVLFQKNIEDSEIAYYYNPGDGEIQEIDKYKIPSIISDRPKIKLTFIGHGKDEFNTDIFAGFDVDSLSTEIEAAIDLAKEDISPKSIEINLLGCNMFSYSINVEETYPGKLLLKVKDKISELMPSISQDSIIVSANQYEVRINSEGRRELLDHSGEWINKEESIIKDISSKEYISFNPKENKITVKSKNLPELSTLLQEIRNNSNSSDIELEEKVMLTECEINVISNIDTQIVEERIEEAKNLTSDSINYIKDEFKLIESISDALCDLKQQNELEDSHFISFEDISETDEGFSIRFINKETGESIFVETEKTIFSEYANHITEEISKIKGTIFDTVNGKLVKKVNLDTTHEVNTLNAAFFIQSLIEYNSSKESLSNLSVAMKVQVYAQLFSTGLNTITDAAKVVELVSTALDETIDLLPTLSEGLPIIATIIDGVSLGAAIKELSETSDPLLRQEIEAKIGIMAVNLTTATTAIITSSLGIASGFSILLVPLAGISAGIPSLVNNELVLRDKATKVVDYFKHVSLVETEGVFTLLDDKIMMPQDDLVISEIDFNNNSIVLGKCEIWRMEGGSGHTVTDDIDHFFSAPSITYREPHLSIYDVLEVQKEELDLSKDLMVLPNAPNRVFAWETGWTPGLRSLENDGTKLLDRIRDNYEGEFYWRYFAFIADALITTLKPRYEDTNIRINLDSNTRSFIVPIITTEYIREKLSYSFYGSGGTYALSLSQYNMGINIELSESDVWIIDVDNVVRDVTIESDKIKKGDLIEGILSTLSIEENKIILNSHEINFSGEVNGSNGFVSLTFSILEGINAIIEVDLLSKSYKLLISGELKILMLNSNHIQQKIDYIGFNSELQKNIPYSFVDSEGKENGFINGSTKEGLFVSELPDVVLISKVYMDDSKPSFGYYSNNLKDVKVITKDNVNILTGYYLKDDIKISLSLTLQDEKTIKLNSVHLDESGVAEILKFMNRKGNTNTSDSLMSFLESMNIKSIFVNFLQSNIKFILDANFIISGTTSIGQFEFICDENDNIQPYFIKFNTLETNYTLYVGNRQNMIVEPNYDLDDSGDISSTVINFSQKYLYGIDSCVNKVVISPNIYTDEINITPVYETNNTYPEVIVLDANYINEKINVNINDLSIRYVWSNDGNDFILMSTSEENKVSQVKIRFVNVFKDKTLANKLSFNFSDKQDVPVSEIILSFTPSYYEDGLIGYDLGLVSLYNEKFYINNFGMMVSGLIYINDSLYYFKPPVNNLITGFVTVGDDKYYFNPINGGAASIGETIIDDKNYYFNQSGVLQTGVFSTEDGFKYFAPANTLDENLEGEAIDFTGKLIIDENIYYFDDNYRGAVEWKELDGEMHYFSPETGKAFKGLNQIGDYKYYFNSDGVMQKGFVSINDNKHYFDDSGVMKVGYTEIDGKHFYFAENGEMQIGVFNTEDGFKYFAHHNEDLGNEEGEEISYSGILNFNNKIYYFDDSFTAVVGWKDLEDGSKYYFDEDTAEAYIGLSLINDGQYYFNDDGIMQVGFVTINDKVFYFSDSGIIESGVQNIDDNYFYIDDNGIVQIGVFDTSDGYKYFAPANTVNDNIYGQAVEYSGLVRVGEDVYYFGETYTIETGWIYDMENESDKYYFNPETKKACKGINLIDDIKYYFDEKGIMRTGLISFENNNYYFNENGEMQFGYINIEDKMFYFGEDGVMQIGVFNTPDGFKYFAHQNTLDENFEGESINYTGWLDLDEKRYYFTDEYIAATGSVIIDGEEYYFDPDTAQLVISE
SARS 3CLpro inh: SARS-CoV 3CLpro protease inhibition; recombinant SARS-CoV 3CLpro, quenched FRET peptide cleavage; P0C6X7; 290,000 compounds, 0.14% hits; inhibition, % at 6 µM; in the data active = inhibition above about 12%
DUSP3 inh: DUSP3 (human) phosphatase inhibition; P51452; recombinant VHR phosphatase, pNPP absorbance; inhibition, % at 13.3 µM; 290,000 compounds, 0.52% hits; in the data active = inhibition above about 50%
Of the large screens only hits and unclear results are named; the others gave an inactive call. This is a sample that favours compounds with a hit; in the whole collection about 1.3% have one here.

O=S(=O)(Nc1ccc(NS(=O)(=O)c2ccccc2)c2ccccc12)c1ccccc1	none (no result: PriA SSB inh, SARS 3CLpro inh, DUSP3 inh)
CN1Cc2cc(C(=O)c3cc(Cl)cc(CSc4ncccn4)c3O)cnc2NC1=O	DUSP3 inh 56 (no result: PriA SSB inh, Vc quorum ag, CCHFV vOTU inh, TcdB GH inh)
COc1ccc(/C=C2/C(=O)N=C(N)N2C)cc1OC	Vc quorum ag 17 (no result: PriA SSB inh, TcdB GH inh)
Nc1ccc(N=Nc2ccccc2)c2ccccc12	none
COc1ccc(Cl)cc1NC(=O)NCC(c1ccsc1)N1CCCC1 (stereo not drawn)	none (no result: Vc quorum ag, CCHFV vOTU inh, TcdB GH inh, SARS 3CLpro inh, DUSP3 inh)
Nc1cc(N)nc(SCC(=O)Nc2ccc3c(c2)OCCCO3)n1	none (no result: TcdB GH inh)
COc1cccc(NC(=S)N(Cc2ccco2)C(C)c2ccco2)c1 (stereo not drawn)	none
Cc1cc(=O)n2[nH]c(C(F)(F)F)c(-c3ccc(Cl)cc3)c2n1	none (no result: Vc quorum ag, CCHFV vOTU inh, TcdB GH inh, SARS 3CLpro inh, DUSP3 inh)
Cc1ccc(OCC(=O)Nc2ccccc2C(=O)O)c(Br)c1	none (no result: Vc quorum ag, CCHFV vOTU inh, TcdB GH inh, SARS 3CLpro inh, DUSP3 inh)
CC1CCCCN1CCCNC(=O)c1ccc(Br)cc1 (stereo not drawn)	DUSP3 inh 58
Nc1ccc(N=Nc2ccccc2)c(N)n1	PriA SSB inh 56
CCn1c(NC(=O)c2cccc(Cn3cc(Cl)cn3)c2)nc2ccccc21	DUSP3 inh 51
Cc1oc2c(cc(NS(=O)(=O)c3ccc(C(C)C)cc3)c3ccccc32)c1C(=O)O	none
COc1cc2c(cc1OC)CN(S(=O)(=O)CCNC(=O)c1cc(Cl)ccc1OC)CC2	none (no result: Vc quorum ag, CCHFV vOTU inh, TcdB GH inh, SARS 3CLpro inh, DUSP3 inh)
Cc1ccccc1-c1nc(CS(=O)CC(=O)NC(C)CCc2ccccc2)c(C)o1 (stereo not drawn)	PriA SSB inh 60 (no result: CCHFV vOTU inh, TcdB GH inh)
c1ccc(N=Nc2ccc3cccccc2-3)cc1	PriA SSB inh 51 (no result: SARS 3CLpro inh, DUSP3 inh)
Cc1ccc2ccc[n+](Cc3ccccc3)c2c1	TcdB GH inh 11 (no result: SARS 3CLpro inh, DUSP3 inh)
COc1cc(OC)cc(-c2cc(N)n(S(=O)(=O)c3cccc4nsnc34)n2)c1	PriA SSB inh 39
COc1cc(/C=N/NC(=O)c2c(C)nc3ccc(Cl)cn23)cc(OC)c1OC	TcdB GH inh 13 (no result: PriA SSB inh)
Cc1cccc(CC(=O)Nc2ccc3c(c2)CN(C(=O)C2CC2)CC3)c1	none (no result: Vc quorum ag, CCHFV vOTU inh, TcdB GH inh, SARS 3CLpro inh, DUSP3 inh)
CCCC(C(=O)NC(C)(C)CC)N(Cc1ccco1)C(=O)CNS(=O)(=O)c1ccccc1 (stereo not drawn)	DUSP3 inh 58
O=C(O)c1cccn2ccnc12	PriA SSB inh 48 (no result: Vc quorum ag, CCHFV vOTU inh, TcdB GH inh, SARS 3CLpro inh, DUSP3 inh)
CN(Cc1ccccc1)C(=O)c1cn(C)c2ccc(S(=O)(=O)N3CCCC3)cc2c1=O	DUSP3 inh 51
O=C(Nc1nnc(SCc2ccc(F)cc2)s1)c1ccccn1	PriA SSB inh 78
CCc1cc(=O)n(CCNC(=O)Nc2ccc(OC(F)(F)F)cc2)cn1	none (no result: Vc quorum ag, CCHFV vOTU inh, TcdB GH inh, SARS 3CLpro inh, DUSP3 inh)
COc1ccc(N2CCN(S(=O)(=O)c3c(C(=O)N4CCOCC4)c(C)n(C)c3C)CC2)cc1	DUSP3 inh 51
Cc1ccc(C2(CCNCc3ccc(N(C)C)cc3)CCOC(C(C)C)C2)cc1 (stereo not drawn)	DUSP3 inh 57
O=C(Nc1nccs1)c1c(O)c2cccc3c2n(c1=O)CCC3	DUSP3 inh 56 (no result: PriA SSB inh, Vc quorum ag, TcdB GH inh)
Cn1c(=O)c(C(=O)NCc2ccc(Cl)cc2)c(O)c2ccccc21	none
Oc1ccc(C=NNc2cc(N3CCOCC3)nc(N3CCOCC3)n2)cc1	none (no result: Vc quorum ag, CCHFV vOTU inh, TcdB GH inh, SARS 3CLpro inh, DUSP3 inh)
O=c1cccnn1CCNS(=O)(=O)c1cc(C(F)(F)F)cc(C(F)(F)F)c1	PriA SSB inh 38 (no result: Vc quorum ag, CCHFV vOTU inh, TcdB GH inh, SARS 3CLpro inh, DUSP3 inh)
COc1ccc(CNCCC(c2ccc(OC(C)C)cc2)c2ccccc2OC)cc1 (stereo not drawn)	none (no result: DUSP3 inh)
Cc1cccc(NC(=S)NN2CCN(C)CC2)c1C	none (no result: TcdB GH inh)
Cc1ccc(N=Nc2c(N)[nH]n3c(=O)cc(-c4ccccc4)nc23)cc1	Vc quorum ag 32 (no result: TcdB GH inh)
C=CC[C@@H](CC(=O)N[C@H](CO)Cc1ccccc1)C(=O)N[C@H](COC(=O)[C@H](CC=C)CC(=O)OC(C)(C)C)Cc1c[nH]c2ccccc12	CCHFV vOTU inh 37 (no result: TcdB GH inh, SARS 3CLpro inh, DUSP3 inh)
Cn1ncc(Cl)c1C(=O)NCc1ccc2c(c1)OCO2	none
C=CC[C@@H](CC(=O)N(CCO)Cc1ccccc1)C(=O)N[C@H](COC(=O)[C@@H](CC=C)Cc1ccc(F)cc1)Cc1c[nH]c2ccccc12	none (no result: SARS 3CLpro inh, DUSP3 inh)
CNc1ccccc1C(C)(C)c1cn(-c2ccc([N+](=O)[O-])cc2)nn1	DUSP3 inh 53
CN(C)c1ccc(CNCCC(Cc2ccccc2)c2ccco2)cc1 (stereo not drawn)	PriA SSB inh 57
CN1CCOc2ccc(NC(=O)c3ccc(Br)o3)cc2C1=O	none (no result: Vc quorum ag, CCHFV vOTU inh, TcdB GH inh, SARS 3CLpro inh, DUSP3 inh)
O=C(NNc1ccc(C(F)(F)F)cc1[N+](=O)[O-])c1ccc(NS(=O)(=O)c2ccc(F)cc2)cc1	PriA SSB inh 60 (no result: TcdB GH inh)
O=C(Nc1nnc(C2CCCCC2)s1)c1ccccn1	PriA SSB inh 70 (no result: Vc quorum ag, CCHFV vOTU inh, TcdB GH inh, SARS 3CLpro inh, DUSP3 inh)
Cc1cccc(CN2CCN(c3ncccn3)CC2)c1	TcdB GH inh 13
Cc1ccn(-c2ccc([N+](=O)[O-])cc2)n1	none (no result: TcdB GH inh)
Cc1nn(-c2ccc(N3CCN(C(=O)c4cccc5ccccc45)CC3)nn2)c(C)c1C	none (no result: Vc quorum ag, CCHFV vOTU inh, TcdB GH inh, SARS 3CLpro inh, DUSP3 inh)
CCOc1cc(NC(=S)NCC(C)C)c(OCC)cc1NC(=O)c1ccco1	DUSP3 inh 51 (no result: TcdB GH inh)
Cc1nc(-n2cccc2)sc1C(=O)Nc1nc2c(s1)C(=O)NCCC2	PriA SSB inh active (no result: Vc quorum ag, CCHFV vOTU inh, TcdB GH inh, SARS 3CLpro inh, DUSP3 inh)
COc1cc(NS(=O)(=O)c2ccc(C)cc2)c2ncccc2c1	none (no result: TcdB GH inh)
c1ccc(-c2nnc(OCC3CCCO3)c3ccccc23)cc1 (stereo not drawn)	TcdB GH inh 11
C=CCc1ccc(O)c(-c2ccc(O)c(CC=C)c2)c1	TcdB GH inh 11
O=C(Nc1ccccc1Cl)c1ccccc1Oc1ccc(C(F)(F)F)cc1[N+](=O)[O-]	PriA SSB inh 47 (no result: TcdB GH inh)
CCN(C(=O)c1ccc(Cl)c([N+](=O)[O-])c1)C1CCS(=O)(=O)C1 (stereo not drawn)	none (no result: Vc quorum ag, CCHFV vOTU inh, TcdB GH inh, SARS 3CLpro inh, DUSP3 inh)
CCc1ccc(C(=O)Nn2cnc3ccccc3c2=O)cc1	none

Bioassay records (PubChem)
